In PubChem BioAssay:
Where “and” joins values, the source holds several entries; their conditions need not be identical. Equal values may be shown once. Results filed as inconclusive are left out. Calls of active or inactive are those of the source. Unless noted, how the calls were made is not given here.

Tests used:
[1] = circadian clock period modulators, cell-based, LOPAC library, luminescence reporter (AID 2774); details: circadian reporter cells, at 7 µM, actives lie on both sides;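 further: values are relative to mean of DMSO wells on each plate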
[2] = liver-stage malaria parasite growth inhibition, primary screen, cell-based, HepG2, luciferase luminescence, HepG2 viability (AID 624349; in the data active means parasite load remaining mostly below about 12%, no sharp cut-off; inactive means mostly above about 10%;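 further: 100% = mean of DMSO negative control wells on the same plate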); details: P. berghei liver stage in HepG2, luciferase luminescence, concentration not given here; parasite load remaining: stronger effect = lower value; viability: measured here: HepG2 viability without parasites
[3] = system: Hepatitis C virus NS3 helicase; assay: HCV NS3 helicase inhibitors, primary screen, biochemical, fluorescence polarization, LOPAC1280 library (AID 687035; in the data active means inhibition above about 37%); details: Purified HCV NS3 helicase, Cy5-dT15 ssDNA binding fluorescence polarization; stronger effect = higher value; concentration not given here
[4] = Cy5 fluorescence quenching or enhancement artefacts, artefact control for HCV NS3 helicase inhibitor project, biochemical, LOPAC1280 (AID 687037); details: Cy5-DNA-NS3h complex fluorescence interference counterscreen
[5] = sensitizers of A549 cells to miR-34 induction, primary screen, imaging, A549 dox-inducible miR-34, nuclei and caspase counts (AID 1347080;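 active means compounds whose cell count with miR-34 switched on is under 0.7 times the count with it off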); details: A549 miR-34 inducible, Hoechst nuclei count, 48 h
[6] = phospholipid biosynthesis inhibitors in animal cells, primary screen, cell-based, LOPAC library, screen 4 (AID 1347384); details: phospholipid biosynthesis inhibition screen, at 10 µM
[7] = survival rescue of mitochondrial mutant cells in low glucose, primary screen, MELAS cybrids, Rieske KO mouse fibroblasts, CellTiter-Glo (AID 1508586;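 active means mean z-score across replicates of 1.96 or higher in either the MELAS or the Rieske mutant cell line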;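 further: z relative to plate mean and SD of compound and empty wells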)
[8] = viability rescue of complex I mutant cybrids, primary screen, cell-based, galactose medium, ATP luminescence (AID 1645843;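 active means z-score of at least 1.8 in each of two replicates, scored against plate mean and spread of sample wells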;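 further: positive z means more ATP and so rescue of galactose-driven cybrid death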); details: complex I mutant cybrid cells, 72 h, stronger effect = higher value
[9] = hESC survival regulators, cell-based (AID 493140); details: human embryonic stem cell survival screen; stronger effect = higher value;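 further: cells exposed to compounds for four days before counting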
[10] = inhibitors of Cryptococcus chitosan production, flow cytometry, Cibacron Brilliant Red staining (AID 1347148); details: Cryptococcus neoformans chitosan, stronger effect = lower value; at 10 µM unless noted;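 further: compound exposure lasted three days at 37 degrees C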
[11] = target: ATP-dependent translocase ABCB1 (Homo sapiens) (UniProt P08183); assay: MDR1 (ABCB1) efflux transporter inhibition, cell-based (AID 377; in the data active means fluorescence slope change above about 50%); details: MDR1-expressing cells, fluorescent substrate accumulation slope; stronger effect = higher value; concentration not given here
Chain of ATP-dependent translocase ABCB1 (Homo sapiens) (P08183 whole entry, looked up): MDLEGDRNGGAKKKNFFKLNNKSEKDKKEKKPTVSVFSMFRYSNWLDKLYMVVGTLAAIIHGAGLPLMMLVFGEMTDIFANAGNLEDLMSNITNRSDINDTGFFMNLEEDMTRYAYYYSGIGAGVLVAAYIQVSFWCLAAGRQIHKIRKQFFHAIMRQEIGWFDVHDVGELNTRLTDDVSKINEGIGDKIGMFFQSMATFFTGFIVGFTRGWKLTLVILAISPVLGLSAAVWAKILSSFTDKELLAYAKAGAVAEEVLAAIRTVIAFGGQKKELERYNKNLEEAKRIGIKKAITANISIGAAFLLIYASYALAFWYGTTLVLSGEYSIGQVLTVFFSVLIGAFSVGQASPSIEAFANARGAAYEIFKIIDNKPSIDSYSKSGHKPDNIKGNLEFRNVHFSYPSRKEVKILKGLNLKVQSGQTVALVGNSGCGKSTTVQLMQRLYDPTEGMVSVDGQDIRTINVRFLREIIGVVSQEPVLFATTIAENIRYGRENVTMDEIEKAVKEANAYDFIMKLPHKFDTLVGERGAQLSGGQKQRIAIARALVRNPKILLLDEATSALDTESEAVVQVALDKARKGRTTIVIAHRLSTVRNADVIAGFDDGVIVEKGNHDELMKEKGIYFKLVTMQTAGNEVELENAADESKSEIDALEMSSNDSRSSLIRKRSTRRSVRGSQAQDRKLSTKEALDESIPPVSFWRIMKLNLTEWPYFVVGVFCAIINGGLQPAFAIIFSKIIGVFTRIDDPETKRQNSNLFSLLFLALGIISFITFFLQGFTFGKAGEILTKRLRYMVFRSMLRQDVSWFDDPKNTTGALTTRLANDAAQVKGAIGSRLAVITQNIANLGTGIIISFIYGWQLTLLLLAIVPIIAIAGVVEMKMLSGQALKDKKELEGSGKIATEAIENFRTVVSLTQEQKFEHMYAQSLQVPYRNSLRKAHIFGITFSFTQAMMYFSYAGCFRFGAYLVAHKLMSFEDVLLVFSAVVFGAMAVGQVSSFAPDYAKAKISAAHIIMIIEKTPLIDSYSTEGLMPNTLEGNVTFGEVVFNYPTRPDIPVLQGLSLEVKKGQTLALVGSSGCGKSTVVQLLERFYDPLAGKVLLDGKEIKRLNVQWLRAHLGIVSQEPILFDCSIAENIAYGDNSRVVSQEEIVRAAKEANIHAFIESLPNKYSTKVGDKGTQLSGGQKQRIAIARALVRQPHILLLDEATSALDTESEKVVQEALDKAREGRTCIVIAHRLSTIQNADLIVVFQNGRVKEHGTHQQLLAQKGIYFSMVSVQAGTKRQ

[12] = modifiers of HSF1 nuclear foci, imaging, Selleck Cancer Library (AID 1347162; in the data active means plate-normalised HSF1 focus index below about 0.46); details: human cells, at 10 µM; SSMD: measured here: HSF1 foci SSMD mean; cell count: measured here: cell number; plate-normalised HSF1 focus index: stronger effect = lower value
[13] = stronger effect = lower value, cell number ratio, induced over uninduced
[14] = measured here: relative caspase fold change +Dox/-Dox
[15] = measured here: total cells with miR-34 induction, stronger effect = lower value
[16] = measured here: total cells without miR-34 induction
[17] = MELAS cybrid survival, CellTiter-Glo 48 h, stronger effect = higher value
[18] = Rieske KO mouse fibroblast survival, CellTiter-Glo 72 h

SMILES	period change [1]	parasite load remaining [2]	viability [2]	inhibition [3]	fluorescence ratio (interference) [4]	fold change [5, 13]	fold change [5, 14]	cell count [5, 15]	cell count [5, 16]	outcome [6]	z-score [7, 17]	z-score [7, 18]	z-score [8]	survival [9]	fold fluorescence [10]	fluorescence slope change [11]	SSMD [12]	cell count [12]	plate-normalised HSF1 focus index [12]
CC(C)(C)[C@]1(O)CCN2C[C@H]3c4ccccc4CCc4cccc(c43)[C@@H]2C1	0.045 hour (inactive) and 0.1 hour (inactive)	63.7% (inactive)	156%	0% (inactive) and -5% (inactive)	1 (inactive)	1.18 (inactive) and 1.07 (inactive) and 0.945 (inactive)	1.07 and 1.2 and 1.29	6310 and 6160 and 8940	5360 and 5740 and 9460	inactive	0.22 (inactive)	-0.23	-1.48 (inactive) and -1.34 (inactive) and -0.325 (inactive)						
COc1ccc(C(=O)NCc2cccnc2)cc1C(=O)NCc1cccnc1	-0.05 h (inactive)	27.2% (inactive) and 91.5% (inactive) and 35% (inactive)	71% and 87.7% and 69.5%	-2% (inactive)	1 (inactive)	0.938 (inactive) and 0.931 (inactive) and 0.857 (inactive)	1.32 and 2 and 1.31	10400 and 9270	11100 and 9960 and 10800	inactive	0.681 (inactive) and 0.373 (inactive)	0.414 and 0.0826	0.09 (inactive) and 0.34 (inactive)	25.1 (inactive)					
CC/C=C\C/C=C\C/C=C\C/C=C\C/C=C\CCCC(=O)O						0.976 (inactive) and 0.979 (inactive)	0.982 and 0.878	5680 and 5960	5820 and 6080					106 (inactive)	4.6 (inactive)				
COc1ccc(-c2ccc(N)[n+](CCCC(=O)O)n2)cc1	0.235 h (inactive)	113% (inactive) and 70.4% (inactive)	102% and 78.3%	-3% (inactive)	0.9 (inactive)	0.962 (inactive) and 0.851 (inactive)	1.4 and 1.26	9690 and 9480	10100 and 11100	inactive	0.473 (inactive)	0.0476	0.685 (inactive)	6.75 (inactive)		101% (active)			
CC(C)NC[C@H](O)c1ccc(O)c(O)c1	0.03 h (inactive)	71.3% (inactive)	68.4%	3% (inactive) and -5% (inactive)	1 (inactive) and 0.9 (inactive)	1.16 (inactive) and 1.1 (inactive) and 0.953 (inactive)	0.694 and 0.901 and 0.646	9390 and 11000 and 9560	8130 and 10100 and 10000	inactive	-0.508 (inactive)	-0.956	-1.02 (inactive) and -1.29 (inactive)						
C#CCCCCCCCCCCCCCCCC(=O)O						0.987 (inactive) and 1.06 (inactive)	1.49 and 0.91	5840 and 5920	5920 and 5580					96.8 (inactive)	5.76 (inactive)				
CC(=O)N[C@@H](CSC/C=C(\C)CC/C=C(\C)CC/C=C(\C)CCC=C(C)C)C(=O)O						0.941 (inactive) and 0.949 (inactive)	1.39 and 0.928	6090 and 5570	6470 and 5860					106 (inactive)	5.22 (inactive)				
CC/C=C\C/C=C\C/C=C\CCCCCCCCCC(=O)O						1.09 (inactive) and 1.03 (inactive)	1.26 and 1.06	5750 and 5880	5250 and 5730					95.1 (inactive)	4.88 (inactive)				
CCc1cncnc1N1CCN(Cc2nc3ccc(C(F)(F)F)cc3[nH]2)CC1						0.998 (inactive) and 0.92 (inactive)	1.49 and 0.523	6670 and 5920	6690 and 6430	inactive	0.232 (inactive)	0.0669	-1.37 (inactive)				2.94	7470	1.18 (inactive)
CO[C@H]1C[C@@H]2CC[C@@H](C)[C@@](O)(O2)C(=O)C(=O)N2CCCC[C@H]2C(=O)O[C@H]([C@H](C)C[C@@H]2CC[C@@H](O)[C@H](OC)C2)CC(=O)[C@H](C)/C=C(\C)[C@@H](O)[C@@H](OC)C(=O)[C@H](C)C[C@H](C)/C=C/C=C/C=C/1C		55.9% (inactive)	106%			0.856 (inactive) and 0.953 (inactive)	1.35 and 1.11	3240 and 7080	3790 and 7430		-0.0487 (inactive)	0.674	2.58 (active)				1.27	7610	1.08 (inactive)
CCCCC/C=C\C/C=C\CCCCCCCCCC(=O)O						0.992 (inactive) and 1.02 (inactive)	0.988 and 0.888	6110 and 5920	6160 and 5820					74.2 (inactive)	3.91 (inactive)				
O=C(O)CNC(=O)C(CS)Cc1ccccc1 (stereo not drawn)	-0.18 h (inactive)	144% (inactive) and 78.5% (inactive)	103% and 75.5%	0% (inactive)	1 (inactive)	0.968 (inactive) and 0.835 (inactive) and 1 (inactive)	1.08 and 1.52 and 1.29	9910 and 8670 and 5950	10200 and 10400 and 5920	inactive	-0.922 (inactive)	0.154	0.48 (inactive)	4.92 (inactive)					
CCCCCCCCCCCCC/C=C/[C@@H](O)[C@@H](N)CO						0.985 (inactive) and 0.945 (inactive)	1.13 and 1.49	6200 and 6060	6290 and 6410					98.4 (inactive) and 83.2 (inactive)	8.01 (inactive)				
